This passage reports outcome and AC50 results from PubChem BioAssay (EPA / NIEHS).

Read-out in assay [1]: Monokine induced gamma interferon (MIG), CXCL9 (gene 4283)
The experiment in a line: BSK_hDFCGF_MIG: BioMAP Diversity Plus: hDFCGF Assay for Monokine induced gamma interferon (MIG) Biomarker Activity (AID 2283063). The note with it: primary human foreskin fibroblasts; actives raise or lower the signal. The gist of the method:
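Human primary foreskin fibroblasts in the hDFCGF system, exposed to test chemical for 24 h; MIG measured by ELISA. Bidirectional curve fitting against DMSO negative control as activity baseline.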

Read-out in assay [2]: Vascular cell adhesion molecule 1 (VCAM1), VCAM1 (gene 7412)
The assay is described as follows: BSK_hDFCGF_VCAM1: BioMAP Diversity Plus: hDFCGF Assay for Vascular cell adhesion molecule 1 (VCAM1) Biomarker Activity (AID 2283065).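 On AC50: VCAM-1 protein level quantified by ELISA after 24 h chemical exposure.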 The note with it: primary human foreskin fibroblasts; actives raise or lower the signal. An outline of the steps: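 ELISA readout of VCAM-1 on human dermal fibroblast primary cultures, 24 h after chemical exposure. Gain or loss of signal fitted in both directions against DMSO baseline.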

Read-out in assay [3]: Plasminogen activator inhibitor-1 (PAI1), SERPINE1 (gene 5054)
The assay is described as follows: BSK_hDFCGF_PAI1: BioMAP Diversity Plus: hDFCGF Assay for Plasminogen activator inhibitor-1 (PAI1) Biomarker Activity (AID 2283066). The conditions noted are these: primary human foreskin fibroblasts; actives raise or lower the signal. The gist of the method:
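Fibroblasts from human foreskin were treated with test chemical. After 24 h, PAI-1 was measured by ELISA. Activity was fitted in both directions relative to DMSO.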

Read-out in assay [4]: Intercellular Adhesion Molecule 1 (ICAM1), ICAM1 (gene 3383)
The experiment in a line: BSK_KF3CT_ICAM1: BioMAP Diversity Plus: KF3CT Assay for Intercellular Adhesion Molecule 1 (ICAM1) Biomarker Activity (AID 2283067). The conditions noted are these: primary human keratinocytes with fibroblasts; actives raise or lower the signal. An outline of the steps: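 Cell-surface ICAM-1 was measured by ELISA 24 h after dosing primary human skin keratinocytes co-cultured with fibroblasts. Parallel SRB staining tracked overt cytotoxicity. Gain or loss of signal was fitted relative to DMSO.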

Read-out in assay [5]: Interferon-gamma inducible Protein 10 (IP10), CXCL10 (gene 3627)
The assay is described as follows: BSK_KF3CT_IP10: BioMAP Diversity Plus: KF3CT Assay for Interferon-gamma inducible Protein 10 (IP10) Biomarker Activity (AID 2283068). The note with it: primary human keratinocytes with fibroblasts; actives raise or lower the signal. An outline of the steps: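 Signal is secreted/surface IP-10 by ELISA in a human primary skin co-culture of keratinocytes and foreskin fibroblasts, taken 24 h post-dosing; DMSO served as negative control.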

Assay [6] in a line: BSK_KF3CT_SRB: Viability Assessment in the BioMAP Diversity Plus: KF3CT Assay (AID 2283069).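 Further: read 24 h after compound addition.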 The note with it: primary human keratinocytes with fibroblasts. An outline of the steps: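 Overt cytotoxicity is assessed as total protein by sulforhodamine B staining in parallel human skin co-cultures at 24 h after dosing. DMSO serves as negative control and baseline.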
Read-out in assay [7]: Interleukin-1 alpha (IL1a), IL1A (gene 3552)
The experiment in a line: BSK_KF3CT_IL1a: BioMAP Diversity Plus: KF3CT Assay for Interleukin-1 alpha (IL1a) Biomarker Activity (AID 2283070). The note with it: primary human keratinocytes with fibroblasts; actives raise or lower the signal. The gist of the method: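 Readout is IL-1a level by ELISA, compared bidirectionally with DMSO as baseline. Cells: human keratinocytes co-cultured with foreskin fibroblasts, harvested 24 h post-dose.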

Read-out in assay [8]: TIMP metallopeptidase inhibitor 2 (TIMP2), TIMP2 (gene 7077)
The assay is described as follows: BSK_KF3CT_TIMP2: BioMAP Diversity Plus: KF3CT Assay for TIMP metallopeptidase inhibitor 2 (TIMP2) Biomarker Activity (AID 2283071). The note with it: primary human keratinocytes with fibroblasts; actives raise or lower the signal. The gist of the method: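 Chemicals were dosed onto human skin primary co-cultures of keratinocytes and foreskin fibroblasts, and TIMP-2 was measured by ELISA after 24 hours. Activity in either direction was fitted relative to DMSO.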

Read-out in assay [9]: Transforming growth factor beta 1 (TGFb1), TGFB1 (gene 7040)
The assay is described as follows: BSK_KF3CT_TGFb1: BioMAP Diversity Plus: KF3CT Assay for Transforming growth factor beta 1 (TGFb1) Biomarker Activity (AID 2283072). The note with it: primary human keratinocytes with fibroblasts; actives raise or lower the signal. An outline of the steps: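 KF3CT co-culture (keratinocytes + fibroblasts), 24 h exposure → TGF-b1 ELISA → bidirectional fit, DMSO = baseline. Parallel SRB total-protein staining (0.1% SRB, 10% TCA fixation, 560 nm) for cytotoxicity.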

Read-out in assay [10]: C-C motif chemokine 2 (Homo sapiens) (UniProt P13500)
The assay is described as follows: BSK_KF3CT_MCP1: BioMAP Diversity Plus: KF3CT Assay for Monocyte Chemoattractant Protein 1 (MCP1/CCL2) Biomarker Activity (AID 2283073). The conditions noted are these: primary human keratinocytes with fibroblasts; actives raise or lower the signal. The gist of the method:
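ELISA read-out of MCP-1, 24 h post-dose, in primary human skin keratinocytes co-cultured with fibroblasts. Parallel SRB staining monitors cytotoxicity; changes fitted both directions relative to DMSO.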

Read-out in assay [11]: Matrix Metallopeptidase 9 (MMP9), MMP9 (gene 4318)
The experiment in a line: BSK_KF3CT_MMP9: BioMAP Diversity Plus: KF3CT Assay for Matrix Metallopeptidase 9 (MMP9) Biomarker Activity (AID 2283074).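 On AC50: MMP9 protein level quantified by ELISA in the co-culture.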 The note with it: primary human keratinocytes with fibroblasts; actives raise or lower the signal. An outline of the steps: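 Values come from bidirectional fitting relative to DMSO of MMP-9 levels, which were measured by ELISA. Measurements were taken 24 h after chemical dosing of a keratinocyte and foreskin fibroblast co-culture.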

Read-out in assay [12]: urokinase plasminogen activator (uPA), PLAU (gene 5328)
The assay is described as follows: BSK_KF3CT_uPA: BioMAP Diversity Plus: KF3CT Assay for urokinase plasminogen activator (uPA) Biomarker Activity (AID 2283075). The conditions noted are these: primary human keratinocytes with fibroblasts; actives raise or lower the signal. An outline of the steps:
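Values derive from bidirectional fitting against DMSO controls. Keratinocyte/foreskin fibroblast co-cultures received chemical; 24 h later uPA was detected by ELISA, with SRB total-protein staining in parallel wells for overt cytotoxicity.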

Read-out in assay [13]: CD40, CD40 (gene 958)
The experiment in a line: BSK_LPS_CD40: BioMAP Diversity Plus: LPS Assay for CD40 Biomarker Activity (AID 2283076). The note with it: primary human HUVEC with PBMC; actives raise or lower the signal. The gist of the method: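 In the LPS system of human endothelial cells with peripheral blood mononuclear cells, CD40 levels were read by ELISA 24 h post-treatment. Signal changes in either direction were fitted against the DMSO baseline, with parallel SRB protein staining.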

Read-out in assay [14]: E-selectin (Homo sapiens) (UniProt P16581)
The assay is described as follows: BSK_LPS_Eselectin: BioMAP Diversity Plus: LPS Assay for Eselectin Biomarker Activity (AID 2283077). The conditions noted are these: primary human HUVEC with PBMC; actives raise or lower the signal. An outline of the steps: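 E-selectin ELISA on LPS-stimulated endothelial cell/PBMC co-cultures, read 24 h post-treatment; gains and losses fitted against DMSO. Parallel SRB staining (0.1% SRB after 10% TCA fixation, 560 nm) flags overt cytotoxicity.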

Read-out in assay [15]: Interleukin-8 (IL8), CXCL8 (gene 3576)
The experiment in a line: BSK_LPS_IL8: BioMAP Diversity Plus: LPS Assay for Interleukin-8 (IL8) Biomarker Activity (AID 2283078). The note with it: primary human HUVEC with PBMC; actives raise or lower the signal. The gist of the method: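 ELISA read-out of IL-8 after 24 h chemical treatment of LPS-activated endothelial/PBMC human primary co-cultures. Changes either up or down relative to DMSO; overt cytotoxicity checked by sulforhodamine B staining in parallel wells.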

A short description of assay [16]: BSK_LPS_SRB: Viability Assessment in the BioMAP Diversity Plus: LPS Assay (AID 2283079).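 Further: total protein by sulforhodamine B absorbance as a cytotoxicity measure; measured one day after compound addition.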 The note with it: primary human HUVEC with PBMC. The gist of the method:
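SRB viability endpoint: cells fixed with 10% TCA, stained with 0.1% SRB, read at 560 nm, 24 h post-dose. HUVEC/PBMC co-culture; signal change in either direction scored relative to DMSO.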

Read-out in assay [17]: Interleukin-1 alpha (IL1a), IL1A (gene 3552)
The experiment in a line: BSK_LPS_IL1a: BioMAP Diversity Plus: LPS Assay for Interleukin-1 alpha (IL1a) Biomarker Activity (AID 2283080). The note with it: primary human HUVEC with PBMC; actives raise or lower the signal. The gist of the method: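 Readout is IL-1a level by ELISA, 24 h post-dose, fitted as gain or loss relative to DMSO. System: LPS-activated human primary co-culture of vascular endothelium and peripheral blood mononuclear cells, with parallel SRB total-protein cytotoxicity.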

Read-out in assay [18]: Monocyte Chemoattractant Protein-1 (MCP1), CCL2 (gene 6347)
The assay is described as follows: BSK_LPS_MCP1: BioMAP Diversity Plus: LPS Assay for Monocyte Chemoattractant Protein-1 (MCP1) Biomarker Activity (AID 2283081).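 On AC50: secreted MCP-1 protein quantified by ELISA in culture supernatant.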 The conditions noted are these: primary human HUVEC with PBMC; actives raise or lower the signal. An outline of the steps:
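Secreted MCP-1 read by ELISA at 24 h post-dosing in an LPS-activated co-culture of endothelial cells with peripheral blood mononuclear cells. Fits run in both directions, DMSO as baseline; parallel SRB staining tracks overt cytotoxicity.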

A short description of assay [19]: BSK_LPS_PGE2: BioMAP Diversity Plus: LPS Assay for Prostaglandin E2 (PGE2) Biomarker Activity (AID 2283082). The note with it: primary human HUVEC with PBMC; actives raise or lower the signal. An outline of the steps: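 Compounds were added to the LPS co-culture of endothelium and PBMC, and PGE2 was measured by ELISA after 24 h. Responses in either direction were fitted with DMSO as baseline.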

What is called AC50 is the concentration giving half of the maximal activity seen.

Each structure is given as a SMILES string. The source made the active and inactive calls. How the source made its calls: active means hit-call score of the fitted dose curve at least 0.9, where 1 is the maximum; inactive means score below 0.9.

Chain of E-selectin (Homo sapiens) (P16581 whole entry, looked up): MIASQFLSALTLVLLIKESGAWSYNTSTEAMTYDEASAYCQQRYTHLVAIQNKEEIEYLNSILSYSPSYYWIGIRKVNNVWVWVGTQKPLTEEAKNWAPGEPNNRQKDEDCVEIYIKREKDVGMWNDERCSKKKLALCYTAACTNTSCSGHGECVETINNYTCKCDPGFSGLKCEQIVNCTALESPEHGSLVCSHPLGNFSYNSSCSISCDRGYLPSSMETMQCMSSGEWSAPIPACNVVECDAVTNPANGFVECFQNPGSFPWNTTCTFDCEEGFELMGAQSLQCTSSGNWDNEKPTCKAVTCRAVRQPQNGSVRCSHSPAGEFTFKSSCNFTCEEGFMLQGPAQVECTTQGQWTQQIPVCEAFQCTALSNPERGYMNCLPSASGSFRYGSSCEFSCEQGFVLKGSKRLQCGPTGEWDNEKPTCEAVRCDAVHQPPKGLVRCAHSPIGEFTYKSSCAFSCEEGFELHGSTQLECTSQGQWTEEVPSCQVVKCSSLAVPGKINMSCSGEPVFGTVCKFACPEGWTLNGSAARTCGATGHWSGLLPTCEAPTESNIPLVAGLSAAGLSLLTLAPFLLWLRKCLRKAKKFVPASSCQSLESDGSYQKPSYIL

As for `CC(C)(C)c1cc([N+](=O)[O-])cc(C(C)(C)C)c1O`, the result in assay [1], in assay [2], in assay [3], in assay [4], in assay [6] and in [7] was inactive. For the same compound, the outcome in assay [9], in [12], in assay [15], in assay [17], in [18] and in assay [19] was inactive. For the same compound, the AC50 in assay [5] was 0.0652 µM (active); in assay [8], 20 µM (active); in assay [10], 30.7 µM (active); in assay [11] it was 11.3 µM (active); in [13] it was 0.492 µM (active); in [14], 0.345 µM (active). The AC50 in [16] is 0.683 µM (active).
As for `C#CCOC(=O)/C=C(C)/C=C/CC(C)CCCC(C)C` (centres undefined), the result in assay [1], in assay [4], in assay [5], in assay [6], in assay [7] and in [8] was inactive. In addition, the outcome in assay [9], in [11], in assay [12], in [16], in [17] and in assay [18] was inactive. In assay [19], the outcome was inactive. Moreover, the AC50 in assay [2] is 5.7 µM (active); in assay [3] it was 11.6 µM (active); in [13] it was 20 µM (active); in assay [14] it was 20 µM (active); in [15] it was 0.242 µM (active).
As to `Cc1ccc2nc3sc(=O)sc3nc2c1`, the AC50 in [1] was 7.3 µM (active); in assay [2] it was 5 µM (active); in assay [4] it was 3.16 µM (active); in [7], 5 µM (active); in [8] it was 2.5 µM (active); in assay [13] it was 4.27 µM (active). Moreover, the AC50 in assay [14] is 8.18 µM (active); in assay [16], 3.67 µM (active); in assay [17], 7.83 µM (active); in assay [18], 6.93 µM (active); in assay [19] it was 1.2 µM (active). Moreover, the outcome in assay [3], in [5], in assay [6], in assay [9], in assay [12] and in assay [15] was inactive.
`Oc1ccc(Cc2ccc(O)cc2)cc1`: the result in [1], in assay [2], in [3], in assay [4], in [5] and in [6] was inactive. Moreover, the result in assay [7], in [8], in assay [9], in assay [11], in [12] and in assay [13] was inactive. The outcome in assay [14], in assay [15], in [16], in [17], in assay [18] and in assay [19] was inactive.
On to `CCOP(=O)(OCC)OC(=CCl)c1ccc(Cl)cc1Cl`, for which the AC50 is 30.7 µM (active) in assay [1]; 36.8 µM (active) in assay [2]; 24.7 µM (active) in assay [3]; 32.8 µM (active) in assay [5]; 35.2 µM (active) in [6]; 25.7 µM (active) in [8]. Also, the AC50 in assay [9] was 27.1 µM (active); in [11], 31.9 µM (active); in assay [12], 33.2 µM (active); in assay [13], 20 µM (active). The outcome in assay [4], in assay [14], in assay [15], in assay [16], in [17] and in assay [18] was inactive. Further, in assay [19], the result was inactive.
